# Measurements from PubChem BioAssay (EPA / NIEHS).
# Where a structure was tested more than once in an assay, its records may differ in their call. Active and inactive are the calls of the source. The calls were made as follows: active = hit-call score of the fitted dose curve at least 0.9, where 1 is the maximum; inactive = score below 0.9.
# Columns and labels:
# [1] = ATG_Ets_CIS: Attagene CIS-FACTORIAL HepG2 Assay for human Erythroblast Transformation Specific (ETS) (AID 2282941); settings: HepG2 ETS cis-reporter transcription, actives raise or lower the signal
# Method in brief: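 Cis-regulated reporter mRNA induction in HepG2 (transient transfection), 24 h exposure, RT-PCR plus capillary electrophoresis detection; DMSO serves as negative control and baseline.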
# [2] = target: Hepatocyte nuclear factor 3-beta (Homo sapiens) (UniProt Q9Y261); test: ATG_FoxA2_CIS: Attagene CIS-FACTORIAL HepG2 Assay for human Forkhead box A2 (FOXA2) (AID 2282942); settings: HepG2 cis-reporter transcription factor activity, 24 h; actives raise or lower the signal
# Method in brief: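 Transient MRTU transfection of HepG2 liver cells; 24 h treatment; total RNA → oligo(dT) RT → PCR → FAM primer extension → HpaI cut → CE. Bidirectional fit vs DMSO.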
# [3] = ATG_FoxO_CIS: Attagene CIS-FACTORIAL HepG2 Assay for human Forkhead box O (FoxO) (AID 2282943); settings: HepG2 Attagene cis-reporter, FoxO element, mRNA; actives raise or lower the signal
# Method in brief: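 HepG2 cells transiently transfected with cis-promoter-driven multiple reporter transcription units; 24 h after chemical dosing, reporter mRNA quantified by RT-PCR, fluorescent primer extension, HpaI digestion and capillary electrophoresis. Bidirectional fitting versus DMSO baseline.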
# [4] = ATG_GATA_CIS: Attagene CIS-FACTORIAL HepG2 Assay for human GATA Binding Protein (AID 2282944); settings: HepG2 GATA cis-element reporter, Attagene multiplex mRNA; actives raise or lower the signal
# Method in brief: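 Endogenous transcription factor activity was captured through cis-promoter-driven reporters in transfected HepG2 cells. After 24 h exposure, reporter transcripts were quantified by RT-PCR with fluorescent capillary electrophoresis, and responses fitted both directions against DMSO.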
# [5] = ATG_GLI_CIS: Attagene CIS-FACTORIAL HepG2 Assay for human Zinc Finger Protein GLI1 (AID 2282945); settings: HepG2, Attagene cis-factorial reporter mRNA, GLI element; actives raise or lower the signal
# Method in brief: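 HepG2 cells transiently transfected with cis-promoter multiplexed reporter units report endogenous transcription factor activity. After 24 h chemical exposure, reporter mRNA was quantified by RT-PCR, 6-FAM labelling, HpaI digestion and capillary electrophoresis, with bidirectional fitting against DMSO.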
# [6] = ATG_GRE_CIS: Attagene CIS-FACTORIAL HepG2 Assay for human Glucocorticoid Response Elements (GRE) (AID 2282947); settings: HepG2 GRE cis-reporter, Attagene multiplex mRNA; actives raise or lower the signal
# Method in brief: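 Cells (HepG2) bearing transfected cis-promoter reporter transcription units were treated with chemical for 24 hours. Reporter mRNA was measured via RT-PCR with capillary electrophoresis, and activity was fitted in both directions relative to DMSO.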
# [7] = ATG_ISRE_CIS: Attagene CIS-FACTORIAL HepG2 Assay for human Interferon Regulatory Factor 1 (IRF1) binding to an Interferon-Stimulated Response Element (ISRE) (AID 2282948); settings: HepG2 ISRE cis-reporter (Attagene), mRNA transcription readout; actives raise or lower the signal
# Method in brief: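 Multiplexed mRNA reporter readout in human liver HepG2 cells: cis-element-driven reporters transfected, compound added for 24 h, transcripts amplified, fluorescently labelled and sized by capillary electrophoresis; curve fitting bidirectional against DMSO.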
# [8] = ATG_M_32_CIS: Attagene CIS-FACTORIAL HepG2 Assay for M32 Transcription Factor (Internal Marker) (AID 2282949); settings: HepG2 Attagene cis-factorial M32 reporter, mRNA; actives raise or lower the signal;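 also: background control marker of the multiplexed CIS panel rather than a real target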
# Method in brief: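 HepG2 human liver cells transiently transfected with cis-promoter-driven multiple reporter transcription units, dosed 24 h. Reporter mRNA quantified by RT-PCR, FAM-labelled primer extension, HpaI digest and capillary electrophoresis; bidirectional fit versus DMSO baseline.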
# [9] = ATG_M_06_CIS: Attagene CIS-FACTORIAL HepG2 Assay for M06 Transcription Factor (Internal Marker) (AID 2282950); settings: HepG2 Attagene CIS-FACTORIAL M06 internal marker reporter; actives raise or lower the signal
# Method in brief: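 Steps: transfect HepG2 with multiplexed cis-element reporter constructs; dose chemical 24 h; extract RNA with DNase treatment; reverse-transcribe, PCR-amplify, 6-FAM label, HpaI digest; separate fragments by capillary electrophoresis. Activity fitted both directions versus DMSO.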
# [10] = target: Hypoxia-inducible factor 1-alpha (Homo sapiens) (UniProt Q16665); test: ATG_HIF1a_CIS: Attagene CIS-FACTORIAL HepG2 Assay for human Hypoxia Inducible Factor 1 (HIF1A) (AID 2282951); settings: HepG2 Attagene cis-factorial HIF1a reporter transcription; actives raise or lower the signal
# Method in brief: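 Transient MRTU transfection of human HepG2 liver cells, 24 h compound treatment, then total RNA isolation, oligo(dT) reverse transcription, PCR amplification, fluorescent labelling and capillary electrophoresis of reporter fragments. Gain or loss relative to DMSO.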
# [11] = target: Hepatocyte nuclear factor 6 (Homo sapiens) (UniProt Q9UBC0); test: ATG_HNF6_CIS: Attagene CIS-FACTORIAL HepG2 Assay for human Hepatocyte Nuclear Factor 6 (HNF6) (AID 2282952); settings: HepG2 Attagene cis-factorial HNF6 reporter transcription; actives raise or lower the signal
# Method in brief: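 Activity values derive from bidirectional fitting against DMSO of reporter mRNA levels, measured by capillary electrophoresis of labelled RT-PCR products from HepG2 cells exposed 24 h.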
# [12] = target: Heat shock factor protein 1 (Homo sapiens) (UniProt Q00613); test: ATG_HSE_CIS: Attagene CIS-FACTORIAL HepG2 Assay for human Heat Shock Transcription Factor 1 (HSE) (AID 2282953); settings: HepG2 HSE cis-reporter, Attagene RNA transcription; actives raise or lower the signal
# Method in brief: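 Cells were transfected with cis-element-driven reporter constructs, dosed for 24 h, then total RNA was reverse-transcribed and reporter cDNA amplified, FAM-labelled and digested with HpaI. Fragments were resolved by capillary electrophoresis; gain or loss was fitted against DMSO.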
# [13] = ATG_MRE_CIS: Attagene CIS-FACTORIAL HepG2 Assay for human Metal Responsive Element (MRE) (AID 2282954); settings: HepG2 MRE cis-reporter transcription, Attagene multiplex; actives raise or lower the signal
# Method in brief: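 Cells were transfected with cis-promoter reporter transcription units, then dosed for 24 h. RNA was reverse-transcribed, amplified, fluorescently labelled and resolved by capillary electrophoresis, and activity was fitted in both directions relative to DMSO.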
# [14] = ATG_PBREM_CIS: Attagene CIS-FACTORIAL HepG2 Assay for human Phenobarbital-responsive Enhancer Module (PBREM) (AID 2282955); settings: HepG2 PBREM cis-reporter, Attagene multiplexed transcription; actives raise or lower the signal
# Method in brief: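 Endogenous transcription factors in human liver HepG2 cells drive a PBREM cis-element reporter, whose transcript level after 24 h treatment is quantified by RT-PCR with capillary electrophoresis; activity fitted in both directions against DMSO.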
# [15] = target: Paired box protein Pax-6 (Homo sapiens) (UniProt P26367); test: ATG_Pax6_CIS: Attagene CIS-FACTORIAL HepG2 Assay for human Paired Box 6 (PAX6) (AID 2282956); settings: HepG2 CIS-FACTORIAL PAX6 reporter transcription, RNA readout; actives raise or lower the signal
# Method in brief: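 Fluorescent RT-PCR products separated by capillary electrophoresis report PAX6-linked promoter mRNA in HepG2 cells 24 h post-dose. Curves fitted bidirectionally, DMSO as negative control.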
# [16] = ATG_PXRE_CIS: Attagene CIS-FACTORIAL HepG2 Assay for human Pregnane X Receptor Element (PXRE) (AID 2282957); settings: HepG2 Attagene CIS-FACTORIAL PXRE reporter, mRNA; actives raise or lower the signal
# Method in brief: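 Fluorescent capillary electrophoresis of amplified reporter cDNA gave the signal, collected 24 h after dosing HepG2 cells that held transfected cis-element reporter constructs.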
# [17] = ATG_RORE_CIS: Attagene CIS-FACTORIAL HepG2 Assay for human RAR-related Orphan Receptor Element (RORE) (AID 2282959); settings: HepG2 Attagene cis-factorial RORE reporter, mRNA; actives raise or lower the signal
# Method in brief: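 Transient MRTU transfection of human HepG2 liver cells (FuGene 6); 24 h compound exposure; TriZol RNA, oligo(dT) RT, PCR, FAM labeling, HpaI cut, CE fragment analysis. DMSO = negative control/baseline.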
# [18] = ATG_PPRE_CIS: Attagene CIS-FACTORIAL HepG2 Assay for human Peroxisome Proliferator-activated Response Element (PPRE) (AID 2282958); settings: HepG2 PPRE cis-element reporter, Attagene transcription factor profiling; actives raise or lower the signal
# Method in brief: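 HepG2, transient MRTU transfection (cis promoter elements, endogenous TFs). 24 h dosing. RNA → oligo(dT) RT → PCR → 6-FAM primer extension → HpaI digest → CE. Bidirectional fit vs DMSO.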
# [19] = target: Bile acid receptor (Homo sapiens) (UniProt Q96RI1); test: ATG_IR1_CIS: Attagene CIS-FACTORIAL HepG2 Assay for human Nuclear Receptor Subfamily 1 Group H Member 4 (NR1H4), IR1 submotif (AID 2282946); settings: IR1 reporter transcription, actives raise or lower the signal
# Method in brief: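 Readout: reporter transcript levels by RT-PCR with fluorescent capillary electrophoresis, from HepG2 cells transiently transfected with multiplexed cis-regulated reporters and dosed 24 h. Gain- or loss-of-signal fitted versus DMSO negative control.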
# Chain of Hepatocyte nuclear factor 6 (Homo sapiens) (Q9UBC0 whole entry, looked up): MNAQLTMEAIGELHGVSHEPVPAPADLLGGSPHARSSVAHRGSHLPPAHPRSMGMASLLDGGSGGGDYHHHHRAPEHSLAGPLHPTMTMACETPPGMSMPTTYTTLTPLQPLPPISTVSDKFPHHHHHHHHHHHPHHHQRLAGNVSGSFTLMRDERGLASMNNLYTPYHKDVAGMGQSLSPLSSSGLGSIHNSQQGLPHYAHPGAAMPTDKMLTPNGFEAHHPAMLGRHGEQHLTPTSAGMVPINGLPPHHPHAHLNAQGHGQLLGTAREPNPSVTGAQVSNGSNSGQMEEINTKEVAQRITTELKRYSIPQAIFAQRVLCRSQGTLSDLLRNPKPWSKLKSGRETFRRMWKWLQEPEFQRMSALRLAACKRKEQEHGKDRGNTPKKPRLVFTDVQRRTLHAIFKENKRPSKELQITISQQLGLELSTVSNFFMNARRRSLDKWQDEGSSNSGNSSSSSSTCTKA
# Chain of Paired box protein Pax-6 (Homo sapiens) (P26367 whole entry, looked up): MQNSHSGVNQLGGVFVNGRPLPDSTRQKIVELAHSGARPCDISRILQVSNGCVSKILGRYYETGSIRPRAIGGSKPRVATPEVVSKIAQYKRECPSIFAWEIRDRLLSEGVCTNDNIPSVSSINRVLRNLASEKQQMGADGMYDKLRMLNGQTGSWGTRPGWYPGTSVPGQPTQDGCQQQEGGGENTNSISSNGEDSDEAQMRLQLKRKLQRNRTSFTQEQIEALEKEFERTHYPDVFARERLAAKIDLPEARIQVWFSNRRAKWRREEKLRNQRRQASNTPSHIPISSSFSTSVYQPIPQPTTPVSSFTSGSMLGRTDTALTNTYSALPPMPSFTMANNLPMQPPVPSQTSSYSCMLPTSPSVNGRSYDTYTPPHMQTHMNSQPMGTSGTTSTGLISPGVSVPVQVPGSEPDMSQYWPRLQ
# Chain of Hepatocyte nuclear factor 3-beta (Homo sapiens) (Q9Y261 whole entry, looked up): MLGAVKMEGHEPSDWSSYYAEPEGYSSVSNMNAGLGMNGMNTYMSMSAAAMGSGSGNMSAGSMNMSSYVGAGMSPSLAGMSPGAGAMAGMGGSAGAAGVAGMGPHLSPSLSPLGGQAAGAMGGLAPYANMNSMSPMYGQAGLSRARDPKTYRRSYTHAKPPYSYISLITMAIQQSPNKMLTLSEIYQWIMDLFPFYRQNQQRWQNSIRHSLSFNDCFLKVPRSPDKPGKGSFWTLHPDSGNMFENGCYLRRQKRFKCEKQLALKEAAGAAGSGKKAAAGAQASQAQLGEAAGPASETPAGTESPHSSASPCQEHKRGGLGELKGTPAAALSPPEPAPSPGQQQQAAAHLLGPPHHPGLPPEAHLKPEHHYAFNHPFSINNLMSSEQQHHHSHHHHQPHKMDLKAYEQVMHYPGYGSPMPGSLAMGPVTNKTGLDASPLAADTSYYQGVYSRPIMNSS
# Chain of Heat shock factor protein 1 (Homo sapiens) (Q00613 whole entry, looked up, the tested form may be a part): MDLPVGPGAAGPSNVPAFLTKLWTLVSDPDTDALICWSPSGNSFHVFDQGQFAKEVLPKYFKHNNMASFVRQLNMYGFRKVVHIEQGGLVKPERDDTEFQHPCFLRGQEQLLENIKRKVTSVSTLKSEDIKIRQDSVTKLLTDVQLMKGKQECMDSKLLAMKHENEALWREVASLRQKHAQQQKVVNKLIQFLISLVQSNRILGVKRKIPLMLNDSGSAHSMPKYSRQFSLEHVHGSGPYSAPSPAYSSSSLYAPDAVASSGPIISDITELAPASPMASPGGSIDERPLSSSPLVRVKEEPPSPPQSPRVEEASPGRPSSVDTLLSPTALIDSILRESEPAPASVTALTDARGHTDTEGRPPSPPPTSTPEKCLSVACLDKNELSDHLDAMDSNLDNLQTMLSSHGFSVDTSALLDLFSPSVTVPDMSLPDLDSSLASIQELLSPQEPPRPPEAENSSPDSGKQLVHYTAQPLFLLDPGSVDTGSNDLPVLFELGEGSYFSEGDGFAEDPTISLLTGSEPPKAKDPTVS
# Chain of Hypoxia-inducible factor 1-alpha (Homo sapiens) (Q16665 whole entry, looked up, the tested form may be a part): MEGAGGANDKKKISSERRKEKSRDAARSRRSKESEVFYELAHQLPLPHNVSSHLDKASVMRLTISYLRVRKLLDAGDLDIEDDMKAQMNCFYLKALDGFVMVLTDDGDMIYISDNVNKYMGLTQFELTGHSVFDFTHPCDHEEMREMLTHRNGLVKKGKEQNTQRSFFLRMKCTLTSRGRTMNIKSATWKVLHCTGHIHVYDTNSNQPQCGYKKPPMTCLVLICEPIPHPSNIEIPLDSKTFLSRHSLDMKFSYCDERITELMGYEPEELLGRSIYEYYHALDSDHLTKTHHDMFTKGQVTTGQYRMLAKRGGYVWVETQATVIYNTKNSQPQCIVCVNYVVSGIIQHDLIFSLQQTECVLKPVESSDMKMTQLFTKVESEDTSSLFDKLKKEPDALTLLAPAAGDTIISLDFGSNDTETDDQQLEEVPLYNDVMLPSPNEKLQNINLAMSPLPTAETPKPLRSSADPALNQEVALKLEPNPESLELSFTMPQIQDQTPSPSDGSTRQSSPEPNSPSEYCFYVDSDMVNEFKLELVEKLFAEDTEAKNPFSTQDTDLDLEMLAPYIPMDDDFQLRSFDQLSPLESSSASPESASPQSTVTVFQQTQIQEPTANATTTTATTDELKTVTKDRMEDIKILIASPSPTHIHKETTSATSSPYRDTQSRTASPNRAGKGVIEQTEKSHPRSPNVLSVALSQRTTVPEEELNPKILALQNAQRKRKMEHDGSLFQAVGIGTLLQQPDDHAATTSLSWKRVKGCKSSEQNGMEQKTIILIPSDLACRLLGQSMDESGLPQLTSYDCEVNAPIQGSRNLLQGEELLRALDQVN
# Chain of Bile acid receptor (Homo sapiens) (Q96RI1 whole entry, looked up): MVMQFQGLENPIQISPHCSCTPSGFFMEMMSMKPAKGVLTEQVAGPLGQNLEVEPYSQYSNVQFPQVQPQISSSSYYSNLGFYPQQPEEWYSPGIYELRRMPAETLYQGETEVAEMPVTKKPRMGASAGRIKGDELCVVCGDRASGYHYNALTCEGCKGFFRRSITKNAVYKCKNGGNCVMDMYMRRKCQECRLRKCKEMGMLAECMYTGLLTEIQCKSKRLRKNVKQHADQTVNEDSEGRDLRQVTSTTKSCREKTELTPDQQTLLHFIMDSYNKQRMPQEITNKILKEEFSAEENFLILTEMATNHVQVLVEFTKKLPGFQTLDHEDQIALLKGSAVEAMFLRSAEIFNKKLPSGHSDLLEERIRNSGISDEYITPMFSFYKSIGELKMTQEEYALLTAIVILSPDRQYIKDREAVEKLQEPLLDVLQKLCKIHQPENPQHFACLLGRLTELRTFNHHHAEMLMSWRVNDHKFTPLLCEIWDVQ
structure (smiles),measurement,setting,value
CC(C)C(C)(N)C#N (stereo unspecified),outcome,[1],inactive
same,outcome,[2],inactive
same,outcome,[3],inactive
same,outcome,[4],inactive
same,outcome,[5],inactive
same,outcome,[6],inactive
same,outcome,[7],inactive
same,outcome,[8],inactive
same,outcome,[9],inactive
same,outcome,[10],inactive
same,outcome,[11],inactive
same,outcome,[12],inactive
same,outcome,[13],inactive
same,outcome,[14],inactive
same,outcome,[15],inactive
same,AC50,[16],26 µM (active)
same,outcome,[17],inactive
O=C(O)CC(O)(CC(=O)O)C(=O)O,outcome,[1],inactive
same,outcome,[2],inactive
same,outcome,[3],inactive
same,outcome,[4],inactive
same,outcome,[5],inactive
same,outcome,[7],inactive
same,outcome,[8],inactive
same,outcome,[9],inactive
same,outcome,[11],inactive
same,outcome,[12],inactive
same,outcome,[13],inactive
same,outcome,[14],inactive
same,outcome,[15],inactive
same,outcome,[16],inactive
same,outcome,[18],inactive
same,outcome,[17],inactive
COc1ccc(N)cc1,outcome,[1],inactive
same,outcome,[2],inactive
same,outcome,[3],inactive
same,outcome,[4],inactive
same,outcome,[5],inactive
same,outcome,[6],inactive
same,outcome,[7],inactive
same,outcome,[8],inactive
same,AC50,[10],181 µM (active)
same,outcome,[10],inactive
same,outcome,[11],inactive
same,outcome,[12],inactive
same,outcome,[13],inactive
same,outcome,[15],inactive
same,outcome,[16],inactive
same,outcome,[18],inactive
same,outcome,[17],inactive
Clc1cnc(Oc2ccc(Oc3ncc(Cl)cc3Cl)cc2)c(Cl)c1,outcome,[1],inactive
same,outcome,[2],inactive
same,outcome,[4],inactive
same,outcome,[5],inactive
same,outcome,[19],inactive
same,outcome,[6],inactive
same,outcome,[7],inactive
same,outcome,[8],inactive
same,outcome,[9],inactive
same,outcome,[11],inactive
same,outcome,[12],inactive
same,outcome,[13],inactive
same,outcome,[14],inactive
same,outcome,[15],inactive
same,outcome,[18],inactive
same,outcome,[17],inactive
